PubChem BioAssay AID504832 (National Center for Advancing Translational Sciences (NCATS), 2011)
Screen size: about 310,000 compounds; about 18,000 (5.8%) were called active. Inconclusive results (about 22%) are left out. The sample as a whole holds a higher share of actives than the screen did. Unmarked numbers belong to inactive results. Calls follow the shape of the dose curve; as a rule, active = well fitted inhibition curve with a large enough effect; inconclusive = small, poorly fitted or top-dose-only effect, or another doubt; inactive = no such curve, though single readings can be large or run the other way.

Test: Primary qHTS for delayed death inhibitors of the malarial parasite plastid, 48 hour incubation
Settings: P. falciparum luciferase growth in erythrocytes; series mostly up to 28.7 µM; activity change, negative = inhibition: at the top concentration
Procedure, shortened: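 In quantitative HTS format, infected erythrocytes bearing luciferase-reporter parasites were treated for a single generation at 37 C. Luminescence after adding detection reagent served as the growth measure.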
% is scaled to controls: 0 for no effect and ±100 for the full control effect; potency is read from the fitted curve at half-maximal effect.

| Compound | activity change, negative = inhibition | Potency |
| --- | --- | --- |
| CCCCCCSc1ccc([C@@H]2[C@@H]3C(=O)N(CC)C(=O)[C@@H]3[C@]3(C(=O)OC)CCCCN23)cc1OC |  | 1.85 µM (active) |
| CCOc1cc(NC(=O)c2ccccc2C(=O)O)c(OCC)cc1NC(=O)c1ccccc1F |  | 4.15 µM (active) |
| Cc1cc(-c2nnc(SCC(=O)Nc3ccc(F)cc3)n2N)n[nH]1 | -18.5% |  |
| Cc1ccc(C)c(N2CCN(C(=O)Cn3ncn4cccc4c3=O)CC2)c1 | 31.9% |  |
| COc1cc(C(=O)NCC2(c3ccccc3)CCCC2)ccc1OC(C)C |  | 14.7 µM (active) |
| COc1ccc(NC(=O)CCC(=O)N2CCN(S(=O)(=O)c3ccc(C)cc3)CC2)c(OC)c1 | -9.09% |  |
| O=C(/C=C/c1ccccc1)c1ccccc1O | 28.4% |  |
| CCOc1ccc(NC(=O)c2ccc(NC(=O)C3CCCO3)cc2)cc1 (centres undefined) | 11.7% |  |
| COc1ccccc1CNC(=O)Cn1cc2c(n1)CCCC2 | 5.3% |  |
| CC(C)NC(=O)C(c1ccc(F)cc1)N(C(=O)CCC(=O)Nc1ccccn1)c1ccccc1F (centres undefined) | 20.9% |  |
| Cc1ccc(CN2CCCC(C(=O)c3ccc4c(c3)OCO4)C2)cc1C (centres undefined) | 2.04% |  |
| O=C(CCC1CCCCC1)Nc1cc(C(F)(F)F)ccc1N1CCOCC1 |  | 11.7 µM (active) |
| COc1ccc(N(CC(=O)NCc2ccc(F)cc2)C(=O)CCC(=O)Nc2nccs2)cc1 | 9.32% |  |
| Cc1csc(NC(=O)C2=COCCO2)n1 | 115% |  |
| CC(C)CN(CC(C)C)C(=O)CN1c2cccc3cccc(c23)S1(=O)=O | 9.64% |  |
| CC(OC(=O)C1CC(=O)N(Cc2ccccc2)C1)C(=O)Nc1ccccc1[N+](=O)[O-] (centres undefined) | 1.87% |  |
| COc1ccccc1NC(=O)C(C)OC(=O)c1ccc(-n2cnnn2)cc1 (centres undefined) | -2.09% |  |
| CC(=O)N[C@@H](C)C(=O)N1CCC(n2nccc2NC(=O)CCCc2ccccc2)CC1 | -2.41% |  |
| COc1ccc(-n2c(-c3ccccc3)nc3ccccc3c2=O)cc1 | 4.43% |  |
| Cc1ccc(C(C)C)c(OCCSc2nc3ccccc3n2CC(=O)O)c1 | -1.15% |  |
| O=C(NCCc1ccc(F)cc1)c1ccc2nccnc2c1 | 136% |  |
| CCOc1ccc(NC(=O)C(C)N2C(=O)c3ccccc3C2=O)cc1 (centres undefined) | 7.81% |  |

| Compound | activity change, negative = inhibition | Potency |
| --- | --- | --- |
| C=CCCC(=O)Nc1nc(C)c(-c2csc(Nc3ccc(Cl)cc3)n2)s1 |  | 1.47 µM (active) |
| CCOc1ccc(S(=O)(=O)N(CC(=O)NCC(F)(F)F)Cc2ccco2)cc1 | -9.02% |  |
| O=C(C[n+]1cc(-c2ccc(Cl)c(Cl)c2)n2c1CCC2)c1cccs1 |  | 2.08 µM (active) |
| COc1cc(OC)cc(C(=O)Nc2nnc(SCC(=O)NCC3CCCO3)s2)c1 (centres undefined) | 4.43% |  |
| CCOc1ccc(CNC(=O)CCC(=O)N2CCSc3ccccc32)cc1 | 10.3% |  |
| O=C(CNS(=O)(=O)c1ccccc1)N1CCN(C(=O)c2ccco2)CC1 | 39.3% |  |
| O=C(O)C1CCC(CNS(=O)(=O)c2ccc(Br)cc2)CC1 (centres undefined) | -9.14% |  |
| Cc1ccc(N2C(=O)C(Cc3ccccc3)NC2=S)cc1 (centres undefined) | -18.5% |  |
| Cc1ccc(S(=O)(=O)Cn2nnnc2CN2CCN(Cc3ccc4c(c3)OCO4)CC2)cc1 | -13.9% |  |
| CCN(CC)C(CNC(=O)CSc1nnnn1-c1cccc(F)c1)c1ccco1 (centres undefined) | -29.1% |  |
| CCc1ccc(C(CNc2nc(C(F)(F)F)nc3ccccc23)N(C)C)cc1 (centres undefined) |  | 11.7 µM (active) |
| Cc1ccc(-n2c(-c3ccc(Cl)cc3)n[nH]c2=S)cc1 | -0.506% |  |
| Cc1nn(CC(=O)NC2CCCCC2)c(=O)c2cccn12 | 29.8% |  |
| C=CCC(NCc1ccco1)c1ccc(OC)cc1 (centres undefined) | -2.5% |  |
| CC[C@]1(c2ccccc2OC)C(=O)N(C(=O)OC)N1C(=O)OC | -64% |  |
| CC(C)Cc1cc(C(=O)Nc2cc(Br)ccc2O)no1 |  | 1.85 µM (active) |
| Cc1cc(C)c2c(-c3ccc(F)cc3)c(C#N)c(=O)n(C)c2n1 | -0.519% |  |
| CCOC(=O)c1sc(NC(=O)C2CSC3(C)CCC(=O)N23)nc1C (centres undefined) | -29.7% |  |
| O=C(COCc1cc(-c2ccc3c(c2)OCO3)on1)N1CCN(c2cccc(Cl)c2)CC1 | 27.3% |  |
| Cc1ccnc(NC(=O)CCNS(=O)(=O)c2ccc(C)c(C)c2)c1 | 277% |  |
| CN(C(=O)CCNC(=O)Cn1ccc2ccccc2c1=O)c1ccc(Br)cc1 | 23.2% |  |
| O=C(CSc1nnc(-c2ccco2)n1CC1CCCO1)c1ccccc1 (centres undefined) | 15.4% |  |

| Compound | activity change, negative = inhibition | Potency |
| --- | --- | --- |
| CCOc1ccc(C(O)Cc2nc3ccccc3n2C)cc1 (centres undefined) | 48.9% |  |
| O=S(=O)(/C=C/c1ccccc1)N1CCNCC1 | -8.29% |  |
| COC(=O)c1ccc(-c2c(-c3ccccc3)ncc3cc(OC)c(OC)cc23)cc1 | -4.69% |  |
| COc1ccc(CCNC(=O)Cn2c(=O)n(CC3CCCO3)c(=O)c3ccccc32)cc1OC (centres undefined) | -10.1% |  |
| COc1ccc(Cl)cc1NC(=O)c1cccc(N2C(=O)C3CC=CCC3C2=O)c1 (centres undefined) | 20.4% |  |
| COc1ccc(CCN(C)C(=O)C2CCCN(Cc3ccc(OC)c(OC)c3)C2)cc1OC (centres undefined) | -7.1% |  |
| CCn1cc(C(=O)NCCO)c(=O)c2cc(F)c(N3CCN(C)CC3)cc21 | 2.44% |  |
| CCN(CC(=O)Nc1ccc(S(=O)(=O)N2CCCC2)cc1)CC(=O)Nc1cccc(OC)c1 | -15.8% |  |
| COc1ccc(-c2noc(C(C)NS(=O)(=O)c3ccc(NC(C)=O)cc3)n2)cc1 (centres undefined) | -9.21% |  |
| COc1cccc(N2CC(C(=O)NCc3n[nH]c(=O)c4ccccc34)CC2=O)c1 (centres undefined) | -12.8% |  |
| O=C(Nc1ccc(-c2csc(Nc3cccc(C(F)(F)F)c3)n2)cc1)c1cccc(C(F)(F)F)c1 |  | 9.28 µM (active) |
| CSCc1cc(N(C)C)nc(SCc2ccc(Cl)cc2Cl)n1 |  | 13.1 µM (active) |
| COc1cc(CNc2ncn[nH]2)ccc1OCc1ccccc1C | 17.2% |  |
| Cc1cc(NC(=O)CCS(=O)(=O)c2ccc(F)cc2)no1 | -24.6% |  |
| O=C(O)CN1c2cccc3cccc(c23)S1(=O)=O | 39.3% |  |
| COc1ccc(Cl)cc1NS(=O)(=O)c1cccc(C(=O)NCC2CCCO2)c1 (centres undefined) | -8.74% |  |
| S=C(NCC1CCCO1)N1CCN(c2ccc(Cl)c(Cl)c2)CC1 (centres undefined) | -30.4% |  |
| Cc1ccc(S(=O)(=O)NCCC(=O)NC2CCN(Cc3ccccc3)CC2)cc1 | -18.6% |  |
| CC1CCN(S(=O)(=O)c2ccc3c(c2)n(C)c(=O)n3C)CC1 | 8.41% |  |
| COC(=O)c1cn(C(=O)c2ccc(Cl)cc2)c2ccccc12 | 6.25% |  |
